From PubChem
Hits are enriched below; roughly 19% of the tested compounds scored in any of these assays.
TGFb inhibitor: blocks TGF-b signaling; HepG2 CAGA-GFP TGF-b/SMAD3 reporter, GFP fluorescence, 18 h; TGF-beta stimulated, 500 pg/mL final; Potency, µM (top dose mostly 46.1 µM), actives largely listed as inhibitors; 1.2% of 410,000 active; AID 588855; also: nearly all actives have a fitted effect of over 65% in size
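Read-out: total well GFP (ex488/em500-530) summed from mean per-cell fluorescence. Cells: HEPG2 CAGA-GFP, 1% FBS DMEM, 18 h at 37 degrees C with 500 pg/mL final TGF-beta. Unstimulated wells served as the full-inhibition control; stimulated DMSO wells = 0%.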
TDP1 block: blocks human tyrosyl-DNA phosphodiesterase 1. recombinant TDP1, AlphaScreen DNA substrate cleavage. Q9NUW8. 0.28% of 350,000 active. AID 485290. Potency, µM (top dose mostly 130 µM), hits mostly inhibitors; also: nearly all actives have a fitted effect of over 40% in size
Target sequence (Q9NUW8 whole entry, looked up): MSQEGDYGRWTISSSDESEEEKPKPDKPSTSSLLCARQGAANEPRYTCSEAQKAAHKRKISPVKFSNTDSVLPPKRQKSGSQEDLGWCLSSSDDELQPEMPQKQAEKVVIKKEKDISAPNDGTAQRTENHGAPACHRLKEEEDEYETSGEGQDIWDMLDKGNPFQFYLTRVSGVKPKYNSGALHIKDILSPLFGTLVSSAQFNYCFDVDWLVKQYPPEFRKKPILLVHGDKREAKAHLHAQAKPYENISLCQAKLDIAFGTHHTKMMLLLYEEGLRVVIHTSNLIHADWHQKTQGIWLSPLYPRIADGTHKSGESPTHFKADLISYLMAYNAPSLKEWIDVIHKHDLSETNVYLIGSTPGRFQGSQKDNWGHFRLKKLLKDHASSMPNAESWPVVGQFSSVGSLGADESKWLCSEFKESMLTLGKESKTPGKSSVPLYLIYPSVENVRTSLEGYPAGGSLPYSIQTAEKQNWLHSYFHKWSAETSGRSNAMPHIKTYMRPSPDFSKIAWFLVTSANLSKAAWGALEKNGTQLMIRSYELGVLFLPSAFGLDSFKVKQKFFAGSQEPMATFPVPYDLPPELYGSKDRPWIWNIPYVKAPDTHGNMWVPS
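Recombinant human Tdp1 (E. coli-expressed, 1 nM final) preincubated with compounds 15 min at room temperature, then 5'-biotin/3'-phosphotyrosine-FITC DNA substrate (15 nM final) added for 5 min. AlphaScreen beads (10 ug/ml final) added 10 min; cleavage lowers signal.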
HepG2 viability: HepG2 cytotoxicity, counter-screen for TGF-b inhibitors. 0.76% of 410,000 active. HepG2 CAGA-GFP viability, ATP luminescence, 18 h. AID 588856. Potency, µM (highest dose often 46.1 µM), most hits filed as cytotoxic
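HepG2 CAGA-GFP cells (1000/well, DMEM with 1% FBS) received compound, then TGF-beta at 500 pg/mL final, and were incubated 18 hours at 37 degrees C. Viability was read by CellTiter-Glo luminescence. Media-only wells were set as complete cell-killing and DMSO as no toxicity.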
IL-1B inflam inh: blocks inflammasome-driven IL-1 beta release. activity change, % at 57.5 µM. THP-1 LPS/ATP IL-1B secretion, AlphaLISA, 16 h; stronger effect = lower value. 4.7% of 360,000 active; in the data active = activity change below about -50%; inconclusive = mostly about -30% to -49%
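Secreted IL-1B measured by AlphaLISA bead assay after 16 h compound exposure of THP-1 cells; compounds (final up to 57.5 uM) added 1 h before LPS (250 ng/mL) and ATP (1.25 mM) stimulation; lower signal means less secretion.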
TDP1 cell noCPT: qHTS for Inhibitors of human tyrosyl-DNA phosphodiesterase 1 (TDP1): qHTS in cells in absence of CPT; 15% of 420,000 active; AID 686978, 2013; DT40 Tdp1-/- hTDP1 cells, no CPT, ATP luminescence, 48 h; Potency, µM (series often up to 46.2 µM), actives largely listed as inhibitors; also: nearly all actives have a fitted effect of over 55% in size
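Seeded 400 DT40-hTDP1 cells/well (vehicle DMSO, no 20 nM CPT); pinned compounds; ≥48 hr at 37 °C; CellTiter-Glo luminescence as viability measure.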
TDP1 cell CPT: growth inhibition of DT40 Tdp1-/-;hTDP1 cells with camptothecin (screen for TDP1 inhibitors). 12% of 420,000 active. Potency, µM (series often up to 46.2 µM), actives largely listed as inhibitors. AID 686979. chicken DT40 Tdp1-/-;hTDP1 cells + 20 nM CPT, ATP luminescence, 48 h; also: nearly all actives have a fitted effect of over 55% in size
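Cell growth measured by CellTiter-Glo luminescence after a minimum 48 h, 37 C compound exposure with 20 nM CPT in Tdp1-knockout DT40 cells stably expressing hTDP1, seeded 400/well; qHTS titration format.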
Of the large screens only hits and unclear results are named; the others gave an inactive call. Unless noted, calls follow the shape of the dose curve; as a rule, active = well fitted curve in the direction sought with a large enough effect; inconclusive = small, poorly fitted or top-dose-only effect, or another doubt; inactive = no such curve, though single readings can be large; an effect the other way counts as inactive or inconclusive.

O=C(Nc1ccc(C(=O)N2CCCC2)cc1)c1ccccc1	TDP1 cell noCPT inconclusive, TDP1 cell CPT inconclusive (no result: TDP1 block)
O=C1N=C2N(CCN3CCCCC3)c3ccccc3N2/C1=C\c1ccc([N+](=O)[O-])s1	TDP1 cell noCPT inconclusive, TDP1 cell CPT 9.2µM (no result: TDP1 block)
CCCn1c(NC(=O)c2ccc(C)cc2)nc2ccccc21	TDP1 cell noCPT 26µM, TDP1 cell CPT inconclusive
O=C(c1ccc(-c2ccccc2Cl)o1)N1CCC1	TDP1 cell noCPT inconclusive
Cc1cc(C)c(NS(=O)(=O)c2cc(-c3onc(C)c3C)ccc2C)c(C)c1	TDP1 cell noCPT 8.2µM, TDP1 cell CPT 13µM (no result: IL-1B inflam inh)
Cc1ccc(CNC(=O)c2cnn(-c3cccc(C)c3)c2C2CCN(C(=O)OC(C)(C)C)CC2)cc1	TGFb inhibitor inconclusive, TDP1 cell noCPT 23µM, TDP1 cell CPT 16µM (no result: IL-1B inflam inh)
COCCNC(=O)C(c1ccco1)N(C(=O)Cn1nnc2ccccc21)c1ccccc1C (centres undefined)	none
CC1CCC(O)C/C1=C\C=C1/CCCC2(C)C1CCC2C(C)/C=C/C(C)C(C)C (centres undefined)	none (no result: TGFb inhibitor, HepG2 viability, IL-1B inflam inh, TDP1 cell noCPT, TDP1 cell CPT)
COC(=O)C(C)NC(=O)N1CCN(c2nnc(C)c3c(C)n(-c4ccc(Cl)cc4)nc23)CC1 (centres undefined)	TDP1 cell noCPT 23µM, TDP1 cell CPT inconclusive (no result: IL-1B inflam inh)
Cc1ccc(NC2=C(CC(=O)O)C(c3ccccc3)N(c3ccc(C)cc3)C2=O)cc1 (centres undefined)	TGFb inhibitor inconclusive, TDP1 cell noCPT inconclusive, TDP1 cell CPT 16µM
COc1cc(NC(=O)C(CC(C)C)NS(=O)(=O)c2ccc3c(c2)CCCC(=O)N3)cc(OC)c1 (centres undefined)	TGFb inhibitor inconclusive (no result: IL-1B inflam inh)
Cc1ccc(S(=O)(=O)Nc2cncnc2NS(=O)(=O)c2ccc(C)cc2)cc1	TDP1 cell noCPT inconclusive, TDP1 cell CPT inconclusive (no result: TDP1 block)
Cc1ccc(N(CC(=O)NC(C)C)C(=O)CCC(=O)Nc2nccs2)cc1C	none (no result: TDP1 block)
CCOc1ccc(-n2c(SCC(N)=O)nc3c([nH]c4ccccc43)c2=O)cc1	TDP1 cell noCPT inconclusive, TDP1 cell CPT 13µM
Cc1cccc(CCN(C(=O)Cc2cccs2)C(C(=O)NC2CCCCC2)c2cccnc2)c1 (centres undefined)	IL-1B inflam inh inconclusive, TDP1 cell noCPT inconclusive, TDP1 cell CPT 5.8µM
CCOC(=O)c1ccc2oc(=O)n(Cc3ccccc3)c2c1	none (no result: IL-1B inflam inh)
CCc1cccc(NC(=O)C2CCN(S(=O)(=O)c3ccc4c(c3)CC(C)N4C(C)=O)CC2)c1 (centres undefined)	TDP1 cell noCPT 21µM, TDP1 cell CPT 16µM (no result: TDP1 block)
COc1cc(C2/C(=C(\O)c3ccc4c(c3)OCCO4)C(=O)C(=O)N2c2nnc(C)s2)cc(OC)c1OC (centres undefined)	none
CCOc1ccc(-n2c(SCC(=O)Nc3cc(C)ccc3C)nc3c([nH]c4ccccc43)c2=O)cc1	TDP1 cell noCPT 16µM, TDP1 cell CPT 13µM (no result: IL-1B inflam inh)
Fc1ccc(-c2cc(-c3nc(-c4ccc(Cl)cc4)no3)[nH]n2)cc1	TDP1 cell noCPT inconclusive, TDP1 cell CPT inconclusive (no result: IL-1B inflam inh)
COCCN(Cc1cc2cc3c(cc2nc1Cl)OCO3)C(=O)Nc1ccc(F)cc1	IL-1B inflam inh -71, TDP1 cell noCPT 11µM, TDP1 cell CPT 16µM
CCN(c1ccccc1)c1nnc(NC(=O)Nc2ccc(C)cc2)s1	TDP1 cell noCPT 16µM, TDP1 cell CPT 13µM (no result: IL-1B inflam inh)
COc1cccc(CNC(=O)CCCn2ncn3c(cc4occc43)c2=O)c1OC	none (no result: IL-1B inflam inh)
